Vaccinia pol inh – vaccinia E9 polymerase processive synthesis inhibitors, primary screen, biochemical, absorbance | Vaccinia virus DNA polymerase (E9) processive complex | in vitro processive DNA synthesis, absorbance read-out; stronger effect = lower value | normalized absorbance, % (test concentration not listed) | hit rate 0.94% among 46,000 | AID 493162, 2011; in the data active = normalized absorbance mostly below about 85%, no sharp cut-off; inactive = mostly above about 86%
* = called active by the depositor. This excerpt belongs to a sample that is enriched for hits.

SMILES | Vaccinia pol inh
Cc1ccc(Nc2ccc(C)cc2)cc1 | 99.7
CC1CCc2c(sc(NC(=O)CN(Cc3ccccc3)Cc3ccccc3)c2C#N)C1 (configuration not stated) | 105.4
CCC(CC)NS(=O)(=O)c1cccc(C(=O)NCCOc2ccccc2)c1 | 100.4
O=C1CNC(=O)N1/N=C/c1cccc2ccccc12 | 99.5
CCc1nnc(SCc2ccccc2)c2cc3occc3n12 | 90.6
Cc1sc(Nc2ccccc2)nc1-c1ccc(Cl)cc1 | 99.7
CN(C(=O)c1ccc2c(=O)n3c(nc2c1)CCCCC3)C1CCCCC1 | 66.8*
CCCCN(C)C(=O)c1cc2c(Cl)nc3ccccc3c2s1 | 100.6
CC(C)C(=O)Nc1ccccc1-c1nc2ccccc2[nH]1 | 93.8
OC(CNCc1ccccc1)Cn1c2ccc(Cl)cc2c2cc(Cl)ccc21 (configuration not stated) | 99.8
O=C(Cn1cnc2ccccc21)OCC(=O)N1CCc2ccccc21 | 100.9
Cc1cccc(CN2CCN(C(=O)CC(C)C)CC2)c1 | 59.3*
C=CCn1c(Cc2c[nH]c3ccccc23)nnc1SCC(=O)Nc1ccc(OC)cc1 | 99.4
c1ccc(-n2nnnc2-c2nc3ccccc3s2)cc1 | 113.6
CC(C)Nc1ccc(Nc2ccnc3cc4ccccc4cc23)cc1 | 10.4*
CCCC(NC(=O)c1ccccc1)c1nc2ccccc2[nH]1 (configuration not stated) | 96.8
Cc1cccc(N(C)C(=O)c2ccc3c(=O)n4c(nc3c2)CCCCC4)c1 | 102.9
Cc1cccc(N(Cc2cc(=O)n3ccccc3n2)C2=NC3CS(=O)(=O)CC3S2)c1 (configuration not stated) | 101.4
Nn1c(C(O)c2ccccc2)n[nH]c1=S (configuration not stated) | 100.0
O=C(O)CCC1CCCCCCCCCCC1 | 73.9*
Cc1ccc(/C=C2/Sc3ccccc3NC2=O)cc1 | 99.0
COc1ccc2oc(-c3ccccc3)cc(=O)c2c1 | 77.3
Oc1ccc(C2(c3ccc(O)cc3)CCCC2)cc1 | 52.9*
Cc1[nH]c2ccccc2c1SCC(=O)NN | 102.8
Cc1[nH]n(-c2ccccc2)c(=O)c1C=Nc1cccc(N)c1 | 99.8
SMILES | Vaccinia pol inh
Cc1c(CN(C)C)c2c(n1Cc1ccccc1)C(=O)c1ccc(Br)cc1-2 | 68.3*
N/C(=N\c1nc2ccccc2s1)NC(=O)c1cccc(Cl)c1 | 99.4
O=C1CC(Sc2ccc3ccccc3c2)C2COC1O2 (configuration not stated) | 36.1*
Cc1ccc(NC(=O)Cn2c(C)c3cnn(-c4ccccc4)c(=O)c3c2C)cc1 | 106.6
O=C(Sc1ccc(Cl)cc1)c1ccc(-c2cccs2)s1 | 99.0
Cc1ccc2nc(NC(=O)C(C)(C)C)sc2c1 | 96.1
CCOc1ccc(NC(=O)c2sc(C)c(CC(=O)Nc3ccc(Cl)cc3)c2O)cc1 | 80.4*
CCn1c(=NC(=O)c2ccc(S(=O)(=O)N(C)C)cc2)sc2cc(Cl)ccc21 | 99.0
Cc1ccc(O)cc1 | 100.3
C(=Nc1ccc(Nc2ccccc2)cc1)c1ccc2ncccc2c1 | 101.8
NS(=O)(=O)c1ccc(NC(=O)COc2ccc(F)cc2)cc1 | 92.2
O=C(Nc1ccccc1)c1cccnc1Cl | 94.6
COc1ccc(-c2n[nH]c(C(F)(F)F)c2-c2cc3ccccc3o2)c(O)c1 | 63.2*
CC(=O)Nc1ccc(-n2nncc2-c2ccccc2)cc1 | 97.7
Brc1cnc(N2CCCC2)nc1 | 101.0
Cc1cccc(CCNC(=O)C2CCN(S(=O)(=O)c3ccc4[nH]c(=O)ccc4c3)CC2)c1 | 84.6
O=C1N=c2ccc(Br)cc2=C1c1sc(=S)n(-c2cccc(Br)c2)c1O | 100.2
Cc1cccc(C(C)C)c1NC(=O)CSc1ncnc2ccccc12 | 102.5
Cc1ccc(/C=N/c2sccc2C#N)cc1 | 101.3
COc1cccc(N(Cc2ccc(C)cc2)C2=NC3CS(=O)(=O)CC3S2)c1 (configuration not stated) | 68.1*
Cc1ccc(Nc2ccc3noc4c3c2C(=O)c2ccccc2-4)cc1 | 100.5
CC(=O)Nc1c(C(=O)O)oc2ccc(Br)cc12 | 99.5
O=C1Nc2ccccc2/C1=C\c1cn(CC(=O)N2CCCC2)c2ccccc12 | 92.8
CS(=O)(=O)N1CC(=O)Nc2ccccc21 | 91.4
CCc1ccc(NC(=O)CC(NCc2ccccc2)C(=O)O)cc1 (configuration not stated) | 100.0
SMILES | Vaccinia pol inh
O=C(NCCCN1CCCC1)c1cc2c(Cl)nc3ccccc3c2s1 | 32.7*
COC(=O)CNC(=O)c1cc2c(=O)[nH]c3ccccc3c2s1 | 97.1
COC(=O)c1cc2c(Cl)nc3ccc(C)cc3c2s1 | 91.3
COc1ccc(CNc2ncn[nH]2)cc1OC | 82.0*
O=C(NCc1cccs1)c1cc2c(=O)[nH]c3ccccc3c2s1 | 88.4
CC(NC(=O)c1ccc(F)cc1Cl)C(c1cccs1)N1CCCC1 (configuration not stated) | 100.3
COc1cc2cc3c(=O)oc(-c4ccccc4F)nc3nc2cc1OC | 98.6
Oc1ccc(Nc2nc(N3CCOCC3)c3ccccc3n2)cc1 | 89.4
